From PubChem BioAssay
Sampled rows, rich in hits. Any-hit rate of the full collection: about 11%.
FBPA coupling cs: counter-screen for Giardia aldolase inhibitors: coupling enzyme system; coupling enzyme system counterscreen, AmpLite Red fluorescence; activity change, negative = inhibition, % at 58.2 µM, hits read low; actives 0.67% (n = 290,000); AID 2472; in the data active means activity change below about -30%
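Counterscreen of the coupled detection system alone, without aldolase: glyceraldehyde-3-phosphate coupling enzymes plus AmpLite Red readout. Compounds at 57.5 uM final, 10 min RT preincubation, 20 min RT reaction, fluorescence 525/598 nm.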
G9a block: blocks human histone lysine methyltransferase G9a. G9a H3K9 monomethylation, AlphaScreen, 2 h. Potency, µM (series often up to 102 µM), without a hit: top-dose activity, negative = inhibition, hits mostly inhibitors. actives 8.8% (n = 350,000). AID 504332; further: potency means the concentration at half of the fitted maximal effect; nearly all actives have a fitted effect of over 75% in size
Target sequence (Q96KQ7 913-1193 limits assumed): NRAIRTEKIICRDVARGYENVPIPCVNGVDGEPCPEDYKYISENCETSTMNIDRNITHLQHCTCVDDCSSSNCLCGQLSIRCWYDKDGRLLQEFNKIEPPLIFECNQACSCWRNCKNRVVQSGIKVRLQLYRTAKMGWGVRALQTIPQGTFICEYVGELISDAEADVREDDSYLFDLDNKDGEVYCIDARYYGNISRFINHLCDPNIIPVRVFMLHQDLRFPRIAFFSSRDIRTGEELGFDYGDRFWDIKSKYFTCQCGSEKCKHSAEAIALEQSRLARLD
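Compounds were preincubated with 20 nM G9a for 15 min, after which biotinylated H3K9 peptide (500 nM) and SAM (20 uM) started a 2 h room-temperature reaction. Monomethylated product was quantified by antibody-based AlphaScreen chemiluminescence.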
Sfp PPTase inh: blocks B. subtilis Sfp PPTase activity. Q9F4F7. Biochemical Sfp PPTase activity, qHTS. Potency, µM, without a hit: largest response in the series, negative = inhibition, most hits filed as inhibitors. actives 3.5% (n = 310,000);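 further: the enzyme is Sfp with the accession as filed and its product quenches rhodamine fluorescence; potency means the concentration at half of the fitted maximal effect; 0% = enzyme reaction without inhibitor and -100% = no enzyme wells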
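Step 1, compound plus 15 nM Sfp-PPTase, 15 min, room temperature. Step 2, add rhodamine-CoA (5 uM) and BHQ-2-YbbR (12.5 uM). Step 3, read 525/598 nm fluorescence at 0 and 30 min.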
Tau ThT inhib: inhibitors of human tau fibril formation, thioflavin T binding; recombinant tau K18 P301L, heparin-induced fibrillization, ThT fluorescence; Potency, µM (top dose mostly 57.4 µM), inactives show top-dose activity, negative = inhibition, usual class: inhibitors; actives 2.1% (n = 270,000); further: potency means the concentration at half of the fitted maximal effect; nearly all actives have a fitted effect of over 55% in size
Target sequence (P10636 561-689 P618L limits assumed): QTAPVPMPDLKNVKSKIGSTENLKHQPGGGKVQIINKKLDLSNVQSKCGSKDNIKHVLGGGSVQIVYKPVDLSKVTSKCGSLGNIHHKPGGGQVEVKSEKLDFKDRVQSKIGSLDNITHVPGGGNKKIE
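Using a mix of unlabeled (15 uM) and Alexa 594-labeled (0.24 uM) tau K18 P301L, heparin-triggered fibrillization over 6 hr at 37 C was scored by ThT fluorescence.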
Tau fibril FP: tau fibrillization inhibition (FP); P10636; K18 P301L tau heparin fibrillization, Alexa594 FP, 6 h; Potency, µM (titrated, usually from 57.7 µM), without a hit: at the top dose activity, negative = inhibition, actives largely listed as inhibitors; actives 0.39% (n = 280,000); AID 1468; further: potency means the concentration at half of the fitted maximal effect; nearly all actives have a fitted effect of over 55% in size
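FP of Alexa 594-tau after heparin (20 uM) induction. Substrate: human K18 P301L, 15 uM unlabeled, 0.24 uM labeled. Buffer 100 mM sodium acetate pH 7. 6 hr, 37 C.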
Tau fluor cs: counter-screen for tau fibril formation inhibitors; AID 1463; actives 0.93% (n = 280,000); Potency, µM (highest dose often 57.7 µM), for the others: at the highest dose activity change, negative = decrease; tau K18 P301L (four-repeat tau fragment) Alexa594 fluorescence, heparin fibrillization; further: potency means the concentration at half of the fitted maximal effect; nearly all actives have a fitted effect of over 55% in size
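Human K18 P301L tau (15 uM unlabeled plus 0.24 uM Alexa 594-labeled, final) in 100 mM sodium acetate pH 7 was mixed with compound and 20 uM heparin and incubated 6 hr at 37 C.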
* = called active by the depositor; ? = inconclusive; / = no result given; ! = not active in a repeat; [ ] = dose if it differs, or a comment. Unless noted, the call rests on the fitted dose curve; in most records, active means well fitted curve in the direction sought with a large enough effect; inconclusive means small, poorly fitted or top-dose-only effect, or another doubt; inactive means no such curve, though single readings can be large; an effect the other way counts as inactive or inconclusive. Unless noted, on the % scale 0 is the no-effect control and ±100 the full control effect.

SMILES	FBPA coupling cs	G9a block	Sfp PPTase inh	Tau ThT inhib	Tau fibril FP	Tau fluor cs
CCOC(=O)c1cccc(NC(=O)C(CC(C)C)N2Cc3ccccc3C2=O)c1 (centres undefined)	/	-4.1%[59 µM]	/	-2.8%	6.1%	-7.9%
Cc1csc2nc(COc3ccc(NC(=O)c4ccccc4F)cc3)cc(=O)n12	/	?	/	?	-3.6%	-15.8%
O=C(NCc1ccccc1CN1CCCC1)c1cc2ccccc2o1	/	3.6%[2.33 µM]	/	/	/	/
O=C(NCc1cccnc1)c1c(O)c2cccc3c2n(c1=O)CCC3	-4.3	-9.4%	8.0%	-7.4%	2.1%	-2.7%
COc1cccc(N2CCN(C(=O)c3ccc(NC(=O)c4nsc5ccccc45)cc3)CC2)c1	/	-28.9%[59 µM]	/	?	4.7%	-29.0%
COc1ccc(/C=N/Nc2ccc(C(F)(F)F)cc2[N+](=O)[O-])cc1O	2.8	?	-2.6%	?	0.5%	?
COc1ccccc1N1CCN(C(=O)C2CCN(S(=O)(=O)Cc3ccccc3)CC2)CC1	/	-6.8%[59 µM]	/	-15.5%	-5.2%	-10.9%
N#Cc1c(N)oc(-c2ccc3c(c2)OCO3)c1-c1ccc2c(c1)OCO2	-38.3*	50.1µM*	3.7%	?	12.4%	28.2µM*[quencher]
C[C@@H](C[C@H](N)C(=O)O)C(=O)O	/	/	79.4µM*	4.1%	-8.4%	-5.6%
O=C(O)c1cc(=O)cc(C(=O)O)[nH]1	0.7	1.68µM*!	39.8µM*	8.3%	10.2%	12.7%
CCCCOc1ccc(C(=O)NC(=S)Nc2ccc(CN3CCOCC3)cc2)cc1	-1.4	-5.3%	4.9%	-0.9%	1.4%	-1.6%
Cc1cccc(CCNC(=O)CC2C(=O)NCCN2Cc2ccccc2C)n1 (centres undefined)	/	50.1µM*	1.5%	/	/	/
NC(=O)C1(NC(=O)[C@@H]2CC3(CC(c4cccc(NC(=O)c5cc([N+](=O)[O-])cc([N+](=O)[O-])c5)c4)=NO3)CN2C(=O)c2ccccc2)CC1 (some centres undefined)	-0.6	/	79.4µM*	-13.4%	?	25.1µM*[quencher]
CCCOc1ccc(-c2nc(SCC(=O)c3ccc(Cl)cc3)n[nH]2)cc1	/	14.1µM*	/	?	-15.2%	-10.9%
CC(C)Cn1c(-c2csc3c2CCCC3)n[nH]c1=S	3.2	8.91µM*	?	-12.0%	2.1%	-6.2%
CCc1ccc(C(=O)c2cn(CC(=O)Nc3cccc(OC)c3)c3ccc(OC)cc3c2=O)cc1	/	10µM*	/	1.8%	?	-25.5%
COc1ccc2oc(=O)c(C(=O)Oc3ccc(NC(C)=O)cc3)cc2c1	0.6	4.1%[12.7 µM]	-1.5%	?	3.3%	-20.8%
COc1cccc(CN2CCNC(=O)C2CC(=O)NCCc2nc(C)c(C)s2)c1OC (centres undefined)	-4.1	5.9%[12.7 µM]	44.7µM*	-12.3%	2.0%	3.0%
N#CCCn1c(=O)c(-c2cccs2)nc2cnc(N3CCOCC3)nc21	3.3	5.8%[0.501 µM]	28.8%	/	/	/
O=C1CN(C(=O)c2ccc(S(=O)(=O)N3CCCC3)cc2)C(c2ccc(F)cc2)c2cc(F)ccc2N1 (centres undefined)	/	3.9%[59 µM]	/	-7.8%	-1.5%	-17.0%
CCN(c1ccccc1)S(=O)(=O)c1ccc(OC)c(NC(=O)COc2ccc(C(C)=O)cc2)c1	/	56.2µM*	/	/	/	/
COc1ccc(Br)cc1C(=O)N/N=C/c1ccc([N+](=O)[O-])cc1	2.4	-33.8%	-8.8%	0.0%	6.2%	-0.5%
Nc1nc(-c2ccc3c(c2)CCC(=O)N3)cs1	1.3	44.7µM*	39.8µM*	?	-4.7%	-7.7%
COC(=O)Cc1ccc(NC(=S)Nc2cccc(C)n2)cc1	-0.2	/	-0.4%	-7.7%	-5.0%	-13.4%
CCOC(=O)c1c(NC(=O)c2cc(CC(C)C)on2)sc(C(C)=O)c1C	1.0	7.94µM*	-12.1%	-14.4%	-6.0%	-11.1%
SMILES	FBPA coupling cs	G9a block	Sfp PPTase inh	Tau ThT inhib	Tau fibril FP	Tau fluor cs
CCC1=C(c2ccc(C)cc2)S(=O)(=O)N=C1N1CCC(C(=O)NCc2ccc(N(C)C)cc2)CC1	/	12.6µM*	/	-5.0%	12.1%	-1.8%
O=C(NCCS(=O)(=O)N1CCN(c2ccccc2)CC1)C(c1ccccc1)c1ccccc1	/	-5.8%[59 µM]	/	10.5%	-0.3%	-0.9%
Cc1ccc(NC(=O)Nc2ccc3nc(N4CCN(C)CC4)cc(C)c3c2)cc1C	/	?	/	8.91µM*	3.3%	4.47µM*[quencher]
Cc1cccc(N2CC(C(=O)Nc3ccc(S(=O)(=O)Nc4nccs4)cc3)CC2=O)c1C (centres undefined)	1.6	?	32.3%	/	/	/
COc1ccc(C[C@@H]2CN3C(=NC[C@@H]3Cc3ccc(O)cc3)N2C[C@H](C)NC(=O)CCC2CCCCC2)cc1	3.9	/	79.4µM*	-6.6%	-0.1%	-12.6%
CC1C(=O)C(=O)C=CN1C (centres undefined)	/	?	44.7µM*	/	/	/
CCOC(=O)c1csc(NC(=O)CCSc2ccccc2)n1	2.5	7.9%	14.5%	-12.4%	3.0%	-6.2%
Cc1c(N(C)S(=O)(=O)c2cccc(C(=O)NC(C)C)c2)c(=O)n(-c2ccccc2)n1C	0.2	31.6µM*	79.4µM*	/	/	/
COc1ccc(C2C(C(=O)c3ccc(C)o3)=C(O)C(=O)N2CC2CCCO2)cc1OC (centres undefined)	/	/	-6.8%	/	/	/
CCOC(=O)c1ccccc1NC(=O)CSc1nc2ncccc2o1	/	2.5%[59 µM]	/	-0.2%	-2.3%	-3.2%
FC(F)(F)c1cccc(Cc2noc(CN3CCCC(OCc4ccccn4)C3)n2)c1 (centres undefined)	-0.2	?	13.7%	-8.0%	9.1%	-7.8%
CCNS(=O)(=O)c1ccc(CCC(=O)N2CCc3ccccc3C2)cc1	0.3	-30.6%	13.0%	/	/	/
O=C(CSc1n[nH]c(=O)n1Cc1ccco1)Nc1ccccc1Cl	1.1	/	-19.4%	/	9.4%	-6.9%
CN(C)c1ccc(/C=N/NC(=O)c2cc(-c3ccc4c(c3)OCO4)n[nH]2)cc1	0.7	/	-4.0%	2.51µM*	11.1%	?
CCOC(=O)c1[nH]cnc1C(=O)Nc1cccc(Cl)c1	1.4	?	-2.5%	2.6%	6.7%	-0.4%
CC(=O)Nc1c(C)nn(-c2ccccc2)c1N1CCC(C(=O)Nc2ccc(Cl)cc2C)CC1	/	6.0%[59 µM]	/	-2.2%	1.1%	-4.4%
CCCCCCC(=O)N(O)C1CC(=O)N(Cc2ccccc2)C1=O (centres undefined)	-0.7	2.51µM*	50.1µM*	?	-4.2%	-13.6%
COC(=O)c1ccc2c(=O)n(-c3ccccc3)c(SCN3C(=O)c4ccccc4C3=O)nc2c1	2.2	28.2µM*	-8.4%	-7.3%	?	-15.9%
O=C(Nc1cccc2cccnc12)c1cccc([N+](=O)[O-])c1	-4.2	79.4µM*	-1.9%	/	/	/
O=C(NC1CCCC1)c1ccc(CSc2nc3ccncc3n2Cc2ccc(F)cc2)cc1	4.7	44.7µM*!	1.2%	-10.7%	-4.5%	-13.9%
COc1ccc(C(=O)NCc2cc(C)nc3ccccc23)cc1	-0.9	-4.4%	2.5%	5.5%	2.4%	4.7%
